Experimental findings from PubChem BioAssay are described below.

“And” between values parts separate entries of the source, which are not always exact repeats. Equal entries are not always repeated. Records with an inconclusive call do not appear. The source made the active and inactive calls. Unless noted, cut-off not given; nearly all actives show AC50 up to about 26 µM.

Assay [1] is described as follows: growth inhibition of DIPG glioma cells, dose response, cell-based, SU-DIPG-XVII, MIPE5.0, CellTiter-Glo, qHTS (AID 1347060).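 On AC50: cells exposed to compound for 48 hours before viability readout.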 Conditions: SU-DIPG-XVII viability, CellTiter-Glo ATP luminescence. (In general: ATP-based viability assays read luminescence as a measure of living cells.)
Assay [2] can be described thus: growth inhibition of DIPG glioma cells, dose response, cell-based, SU-DIPG-XIII, MIPE4.0, CellTiter-Glo, qHTS (AID 1347061; cut-off not given, nearly all actives have AC50 up to about 37 µM;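 further: cells exposed to compound for 48 hours before readout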). Conditions: SU-DIPG-XIII viability, CellTiter-Glo ATP luminescence.
A short description of assay [3]: growth inhibition of DIPG glioma cells, dose response, cell-based, JHH-DIPG-1, MIPE4.0, CellTiter-Glo, qHTS (AID 1347062; cut-off not given, nearly all actives have AC50 up to about 27 µM;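 on AC50: cells exposed to compound for two days before readout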). Conditions: JHH-DIPG-1 viability, CellTiter-Glo ATP luminescence.
Assay [4] can be described thus: growth inhibition of DIPG glioma cells, dose response, cell-based, SU-DIPG-IV, MIPE4.0, CellTiter-Glo, qHTS (AID 1347063; cut-off not given, nearly all actives have AC50 up to about 30 µM;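 further: compound exposure lasted 48 hours before the viability readout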). Conditions: SU-DIPG-IV viability, CellTiter-Glo ATP luminescence.
Assay [5] in a line: growth inhibition of DIPG glioma cells, dose response, cell-based, SU-DIPG-XIII, MIPE5.0, CellTiter-Glo, qHTS (AID 1347064; cut-off not given, nearly all actives have AC50 up to about 23 µM;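 on AC50: cells exposed to compound for 48 hours before the viability read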). Conditions: SU-DIPG-XIII viability, CellTiter-Glo ATP luminescence.
Assay [6] is described as follows: viability loss in pontine glioma line – cell-based, SU-DIPG-XXV, MIPE5.0, CellTiter-Glo, qHTS, dose response (AID 1347065).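 Further: cells exposed to compound for 48 hours before ATP readout.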 Conditions: CellTiter-Glo ATP luminescence.
Assay [7] can be described thus: SU-DIPG-VI glioma cell viability, MIPE4.0 library, CellTiter-Glo luminescence, qHTS (AID 1347066; cut-off not given, nearly all actives have AC50 up to about 30 µM;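 further: cells exposed to compound for 48 hours before readout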). Conditions: CellTiter-Glo ATP luminescence.
A short description of assay [8]: JHH-DIPG-1 glioma cell viability, MIPE5.0 library, CellTiter-Glo luminescence, qHTS (AID 1347067).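 Further: cells exposed to compound for 48 hours before readout.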 Conditions: JHH-DIPG-1 glioma viability, CellTiter-Glo ATP luminescence.
Assay [9] is described as follows: SU-DIPG-XXV glioma cell viability, MIPE5.0 library, qHTS (AID 1347068; cut-off not given, nearly all actives have IC50 up to about 30 µM;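 on IC50: cells exposed to compound for 48 hours before viability readout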). A general note: Quantitative high-throughput screening tests each substance at several concentrations.
A short description of assay [10]: hESC survival regulators, cell-based (AID 493140; call rule not given here;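 further: cells exposed to compounds for four days before counting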). The settings on record: human embryonic stem cell survival screen; stronger effect = higher value.
The nature of assay [11]: liver-stage malaria parasite growth inhibition, primary screen, cell-based, HepG2, luciferase luminescence, HepG2 viability (AID 624349; in the data active means parasite load remaining mostly below about 12%, no sharp cut-off; inactive means mostly above about 10%;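 further: 100% = mean of DMSO negative control wells on the same plate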). Conditions: P. berghei liver stage in HepG2, luciferase luminescence, concentration not given here; parasite load remaining: stronger effect = lower value; viability: measured here: HepG2 viability without parasites.
The nature of assay [12]: sensitizers of A549 cells to miR-34 induction, primary screen, imaging, A549 dox-inducible miR-34, nuclei and caspase counts (AID 1347080;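 active means compounds whose cell count with miR-34 switched on is under 0.7 times the count with it off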). The settings on record: A549 miR-34 inducible, Hoechst nuclei count, 48 h.
Assay [13] can be described thus: survival rescue of mitochondrial mutant cells in low glucose, primary screen, MELAS cybrids, Rieske KO mouse fibroblasts, CellTiter-Glo (AID 1508586;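 active means mean z-score across replicates of 1.96 or higher in either the MELAS or the Rieske mutant cell line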;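 further: z relative to plate mean and SD of compound and empty wells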).
A short description of assay [14]: circadian clock period modulators, cell-based, LOPAC library, luminescence reporter (AID 2774; call rule not given here;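 further: values are relative to mean of DMSO wells on each plate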). Conditions: circadian reporter cells, at 7 µM, actives lie on both sides.
Assay [15] has as its system Hepatitis C virus NS3 helicase. Nature of the assay: HCV NS3 helicase inhibitors, primary screen, biochemical, fluorescence polarization, LOPAC1280 library (AID 687035; in the data active means inhibition above about 37%). The settings on record: Purified HCV NS3 helicase, Cy5-dT15 ssDNA binding fluorescence polarization; stronger effect = higher value; concentration not given here. Background: Fluorescence polarisation rises when a labelled molecule tumbles more slowly, as on binding a larger partner.

Assay [16] in a line: Cy5 fluorescence quenching or enhancement artefacts, artefact control for HCV NS3 helicase inhibitor project, biochemical, LOPAC1280 (AID 687037; call rule not given here). The settings on record: Cy5-DNA-NS3h complex fluorescence interference counterscreen.
Assay [17] concerns Aerobactin synthetase IucA (Klebsiella pneumoniae, hypervirulent). Nature of the assay: IucA enzyme inhibition, biochemical, LOPAC library, absorbance readout (AID 1346212; call rule not given here;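 further: 100% = no compound wells and 0% = no enzyme wells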). The settings on record: IucA enzyme assay, absorbance (OD) readout; stronger effect = lower value;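 tested at 8 µM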.
Assay [18] is described as follows: kinase inhibitors against Plasmodium liver-stage infection, cell-based, known kinase inhibitor set, luminescence, hepatoma host viability (AID 624392; call rule not given here;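 further: infected cells incubated roughly two days before readout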). Conditions: Plasmodium liver stage in hepatoma cells, luciferase luminescence, concentration not given here; liver cell % of control: measured here: host liver cell viability; parasite % of control: stronger effect = lower value.

The nature of assay [19]: modifiers of HSF1 nuclear foci, imaging, Selleck Cancer Library (AID 1347162; in the data active means plate-normalised HSF1 focus index below about 0.46). The settings on record: human cells, at 10 µM; SSMD: measured here: HSF1 foci SSMD mean; cell count: measured here: cell number; plate-normalised HSF1 focus index: stronger effect = lower value.
Where [20] appears, read: stronger effect = lower value, cell number ratio, induced over uninduced.
The mark [21] stands for this setting: measured here: relative caspase fold change +Dox/-Dox.
Setting [22] is: measured here: total cells with miR-34 induction, stronger effect = lower value.
The mark [23] stands for this setting: measured here: total cells without miR-34 induction.
Where [24] appears, read: MELAS cybrid survival, CellTiter-Glo 48 h, stronger effect = higher value.
Setting [25] is: Rieske KO mouse fibroblast survival, CellTiter-Glo 72 h.

By AC50 is commonly meant the midpoint of the concentration-response curve, whichever way the signal moves. By IC50 is commonly meant the concentration that gives 50% inhibition. As for `Cc1[nH]nc2ccc(-c3cncc(OC[C@@H](N)Cc4c[nH]c5ccccc45)c3)cc12`, the AC50 in assay [1] was 833 nM (active); in assay [2] it was 4690 nM (active); in assay [3] it was 590 nM (active); in [4], 3720 nM (active); in assay [5] it was 742 nM (active); in assay [6], 742 nM (active). For the same molecule, the figures for the AC50 in [7] and in assay [8] were 14800 nM (active) and 525 nM (active), respectively. In addition, the IC50 in [9] is 1860 nM (active).

Regarding `O=C(Oc1ccc([N+](=O)[O-])cc1)N1CCN(Cc2cccc(Oc3ccccc3)c2)CC1`, the molecule was classed as inactive in assay [1], in [3], in assay [5], in assay [6], in assay [7] and in assay [8]. Further, in assay [2], the AC50 was 11800 nM (active).

As for `C/C(=C\c1csc(C)n1)[C@@H]1C[C@@H]2O[C@]2(C)CCC[C@H](C)[C@H](O)[C@@H](C)C(=O)C(C)(C)[C@@H](O)CC(=O)O1`, the results for the AC50 in assay [1] and in assay [6] were 2.63 nM (active) and 1.66 nM (active), respectively. Also, the result in [2], in assay [3], in assay [4], in [5] and in assay [7] was inactive.

Usually viability stands for the share of living cells, or the viability signal relative to a control. Take `C=C[C@H]1CN2CCC1C[C@@H]2[C@@H](O)c1ccnc2ccccc12` (stereo partly drawn): in [10], the survival was 1.25 (inactive). Moreover, in [11], the parasite load remaining is 79% (inactive). For the same molecule, the viability in assay [11] is 73.5%. The call in [1], in assay [3], in [5], in assay [6], in assay [8] and in assay [9] was inactive. Besides, the AC50 in assay [2] and in assay [7] was 20900 nM (active) in each case.

Turning to `Cc1ccccc1-n1c(Cn2ncc3c(N)ncnc32)nc2cccc(C)c2c1=O`, the molecule was called inactive in [1], in assay [2], in assay [5], in assay [6], in assay [8] and in [9]. For the same molecule, the fold change is 0.903 (inactive) in assay [12] (setting [20]) and 0.968 in [12] (setting [21]). In addition, the cell count in assay [12] (setting [22]) was 8570; in assay [12] (setting [23]) it was 9490. For the same molecule, the z-score is -0.332 (inactive) in [13] (setting [24]) and 0.957 in assay [13] (setting [25]).

Broadly, the inhibition is the relative decrease from the control value, in per cent. Broadly, the remaining activity is the signal under treatment as a percentage of the control signal. As for `C[Se]C[C@H](N)C(=O)O`, the period change in [14] is -0.13 h (inactive). In addition, the inhibition in assay [15] was -5% (inactive). The fluorescence ratio (interference) in [16] is 1 (inactive). The remaining activity in assay [17] is 106% (inactive).

Take `COc1ccc2c(c1)/C(=C/c1cnc[nH]1)C(=O)N2`: in [11], the parasite load remaining was 16.5% (inactive) and the viability worked out at 98.5%. Further, in assay [17], the remaining activity is 119% (inactive).

For `CCN(CCCl)Cc1ccccc1Br`, in assay [14], the period change was -0.02 h (inactive). Further, the inhibition in assay [15] is -2% (inactive). Besides, the fluorescence ratio (interference) in assay [16] is 1 (inactive). In [17], the remaining activity was 111% (inactive).

Consider `C[C@]12CC[C@@H]3c4ccc(OC(=O)N(CCCl)CCCl)cc4CC[C@H]3[C@@H]1CC[C@@H]2OP(=O)(O)O`, for which the outcome in [1], in [2], in assay [3], in assay [4], in assay [5] and in assay [6] was inactive. Moreover, the call in assay [7], in assay [8] and in [9] was inactive.

Regarding `Cc1ccccc1-n1c(Cn2cnc3c(N)ncnc32)nc2cccc(C)c2c1=O`, the liver cell % of control in assay [18] was 91.8% and 81.8% and 99.4%. For the same molecule, the parasite % of control in assay [18] was 49.6% (inactive) and 56.6% (inactive) and 61.4% (inactive). The call in assay [1], in [5], in assay [6], in [8] and in [9] was inactive. Besides, the AC50 in assay [2] is 4180 nM (active); in [3], 1320 nM (active); in assay [4] it was 105 nM (active); in assay [7] it was 743 nM (active). For the same molecule, in assay [19], the SSMD came out at 2.3. The molecule further gave a cell count in assay [19] of 6650. Moreover, the plate-normalised HSF1 focus index in assay [19] was 1.12 (inactive).

As for `COC(=O)[C@]12CCC(C)(C)C[C@H]1[C@H]1C(=O)C=C3[C@@]4(C)C=C(C#N)C(=O)C(C)(C)[C@@H]4CC[C@@]3(C)[C@]1(C)CC2`, the AC50 was 3720 nM (active) in assay [1]; 2640 nM (active) in assay [2]; 590 nM (active) in assay [3]; 469 nM (active) in [4]; 3720 nM (active) in assay [5]; 2090 nM (active) in assay [6]. Moreover, the concentration at half-maximal activity (AC50) in assay [7] was 743 nM (active); in [8] it was 833 nM (active). Also, in assay [9], the 50% inhibitory concentration (IC50) was 10500 nM (active).

As to `C/C(=C\c1csc(C)n1)[C@@H]1C[C@@H]2O[C@@H]2CCC[C@H](C)[C@H](O)[C@@H](C)C(=O)C(C)(C)[C@@H](O)CC(=O)O1`, the AC50 was 6.62 nM (active) in assay [1] and 9.34 nM (active) in assay [6]. The molecule was classed as inactive in [2], in assay [5] and in assay [7].

As to `CC(C)[C@H]1C(=O)N[C@H](CO)Cc2c[nH]c3cccc(c23)N1C`, the result in assay [1], in assay [2], in assay [7] and in assay [9] was inactive.

`C=CCN(C1=NCCN1)c1c(Cl)cccc1Cl`: in assay [15], the inhibition is -4% (inactive). The fluorescence ratio (interference) in assay [16] is 1 (inactive). The remaining activity in [17] was 95.7% (inactive).

For the molecule `N[C@@H](CCl)C(=O)O`, the period change in assay [14] is 0.125 h (inactive). The inhibition in assay [15] is -3% (inactive). Also, in assay [16], the fluorescence ratio (interference) was 1 (inactive). Besides, in assay [17], the remaining activity is 104% (inactive).

Regarding `Cc1ccccn1.[Cl][Pt][Cl].[NH2-]`, the result in [1], in assay [2], in [6] and in assay [9] was inactive.

In the case of `O=C(O)CNC(=O)c1c(O)c2ccccc2n(Cc2ccccc2)c1=O`, the molecule was called inactive in assay [1], in assay [2], in assay [3], in assay [4], in assay [5] and in assay [6]. In addition, the molecule was classed as inactive in assay [7], in [8] and in assay [9]. The fold change in assay [12] (setting [20]) was 1.05 (inactive); in assay [12] (setting [21]), 0.358. In addition, the values for the cell count in [12] (setting [22]) and in assay [12] (setting [23]) were 8330 and 7930, respectively. Also, the z-score in [13] (setting [24]) was -0.124 (inactive); in [13] (setting [25]), -0.159.

`CC12CCC3C(CCC4=C(O)C(=O)CCC43C)C1CCC2=O` (stereo not drawn): the period change in [14] was -0.08 h (inactive). Also, the inhibition in [15] was -3% (inactive). In addition, the fluorescence ratio (interference) in [16] is 1 (inactive). Moreover, the remaining activity in [17] is 113% (inactive).
